These results are taken from PubChem BioAssay AID1851 (National Center for Advancing Translational Sciences (NCATS), 2009).

Several values for one entry are separate records, joined by “and”; a condition that tells them apart may be missing. Equal values may be shown once. Among all 16,000 compounds or so, about 5,700 (36%) were called active. Another 24% or so got no clear call; they are omitted. Calls come from the whole dose curve; as a rule, active = well fitted curve in the direction sought with a large enough effect; inconclusive = small, poorly fitted or top-dose-only effect, or effect the other way; inactive = no such curve, though single readings can be large or run the other way. The list shows a part of the results. Where a structure was tested more than once in an assay, its records may differ in their call.
% is set by controls: 0 for no effect and ±100 for the full control effect.

The target in this test is Cytochrome P450 1A2 (Homo sapiens) (UniProt P05177). As to the kind of experiment: Cytochrome panel assay with activity outcomes. To be noted: recombinant CYP, pro-luciferin dealkylation, luminescence, p450-cyp1a2; series mostly up to 57.1 µM; activity, negative = inhibition: at the top concentration.
Sequence of Cytochrome P450 1A2 (Homo sapiens) (P05177 whole entry, looked up): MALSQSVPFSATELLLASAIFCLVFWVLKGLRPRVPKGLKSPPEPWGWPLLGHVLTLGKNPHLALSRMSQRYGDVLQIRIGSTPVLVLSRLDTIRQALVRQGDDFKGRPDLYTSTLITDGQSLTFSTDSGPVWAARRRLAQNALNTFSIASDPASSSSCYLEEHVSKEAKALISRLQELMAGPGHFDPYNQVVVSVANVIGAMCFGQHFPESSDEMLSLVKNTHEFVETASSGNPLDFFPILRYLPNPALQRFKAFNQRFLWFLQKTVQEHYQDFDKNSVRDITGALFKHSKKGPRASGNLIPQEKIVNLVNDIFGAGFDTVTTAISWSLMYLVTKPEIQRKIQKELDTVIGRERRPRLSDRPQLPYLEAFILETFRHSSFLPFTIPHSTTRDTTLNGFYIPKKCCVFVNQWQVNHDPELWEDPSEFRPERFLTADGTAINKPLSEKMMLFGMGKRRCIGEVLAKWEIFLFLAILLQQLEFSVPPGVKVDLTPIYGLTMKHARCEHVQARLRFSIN
With `CCOc1cc(CNc2ccc(OC)cc2)cc(Br)c1OCC(=O)NC(C)(C)C`, the AC50 (usually the midpoint of the concentration-response curve, whichever way the signal moves) is 11.2 µM (active). For the compound `CC(C)NC(=O)/C(=N\O)c1ccccc1`, the “activity, negative = inhibition” value is -26.9% (inactive). Consider `CO[C@@H]1COC(=O)C/C=C\[C@H](C)COC(=O)[C@H](C)NC(=O)C/C=C\[C@H]1C`, for which the activity, negative = inhibition is -3.56% [at 11.4 µM] (inactive). Turning to `COc1ccc2[nH]cc(CCNc3ccnc(-c4ccc(C(=O)N(C)C)cc4)n3)c2c1`, the concentration at half-maximal activity (AC50) was 12.6 µM (active).

For `COc1ccc2c(c1)OC1=C(C(=O)CCC1)C2C1=C(O)CCCC1=O` (centres undefined), the AC50 was 7.08 µM (active).

For `CCNC(=O)NC1(C(=O)Nc2ccc3c(c2)OCCO3)CCCCC1`, the “activity, negative = inhibition” value was 15.2% (inactive). `CN(Cc1ccco1)c1nc(-c2ccccc2C(F)(F)F)nc2ccccc12`: the half-maximal activity concentration (AC50) is 2 µM (active). `O=C(Nc1ccc(Nc2ccc3c(c2)C(=O)c2ccccc2C3=O)c2c1C(=O)c1ccccc1C2=O)c1ccccc1`: the half-maximal activity concentration (AC50) was 1.58 µM (active). For the compound `CCOC(=O)c1c(NC(=O)CSc2nnc(C)s2)sc2c1CCCCC2`, the AC50 was 8.91 µM (active).

In the case of `CCS(=O)(=O)N(C)[C@@H]1c2cc(C#N)ccc2OC(C)(C)[C@H]1O`, the “activity, negative = inhibition” value is -4.66% (inactive). On the same count and under the same terms, next, `CCOC(=O)C(C)CC(C)C(=O)N1CCOCCN(C(=O)C(C)CC(C)C(=O)OCC)CCOCC1` (centres undefined): 1.57% (inactive). With `Cc1nc2nc[nH]n2c(=O)c1NC(=O)CC12CC3CC(CC(C3)C1)C2`, the “activity, negative = inhibition” value was -10.9% (inactive).

Take `O=C(O)[C@@H]1[C@@H](C(=O)NCc2cccnc2)[C@@H]2C=C[C@@H]1O2`: the activity, negative = inhibition was -0.421% [at 2.29 µM] (inactive). Same read-out and setting: with `CC(=O)Nc1cc(S(=O)(=O)Nc2ccccc2)c(C)cc1C` the figure was -0.331% (inactive). The same measure, in the same setting: with `CCOC(=O)c1ccc(N2C(=O)CC(Nc3ccc(CCO)cc3)C2=O)cc1` (centres undefined) the figure was 6.03% (inactive). For `Cc1ccccc1NC(=O)c1cccc2nc3ccccc3nc12`, the concentration at half-maximal activity (AC50) was 2 µM (active).

`COc1cc(OC)c(C(=O)CCCCN2CCC3(CC2)NC(=O)NC3=O)cc1NS(=O)(=O)c1ccc(C(F)(F)F)cc1`: the “activity, negative = inhibition” value was -5.7% (inactive). In the case of `COc1ccc(-n2c(=O)c(-c3cn(C)c4ccccc34)nc3cnc(N4CCNCC4)nc32)cc1`, the half-maximal activity concentration (AC50) is 15.8 µM (active). Turning to `COc1ccc(C(C(=O)NC2CCCC2)N(C(=O)c2snc(-c3ccc(F)cc3)c2N)c2ccccc2)cc1` (centres undefined), the “activity, negative = inhibition” value is 2.42% (inactive). For `C=CC[C@@H]1C=C[C@H](O/N=C(\C)CCN2CCc3nc(CC)c(CC)cc3C2)[C@H](CO)O1`, the activity, negative = inhibition is -3.35% [at 11.4 µM] (inactive). Turning to `Cn1c(=O)c2[nH]c(C3CCCC3)nc2n(C)c1=O`, the AC50 was 12.6 µM (active). Take `COC(=O)N[C@H](c1ccccc1)[C@@]1(C)C[C@@H]1[C@@H](C)C(=O)Nc1ccc2ccccc2c1`: the half-maximal activity concentration (AC50) is 12.6 µM (active). As to `COC(=O)c1c(NC(C)=O)sc(Cc2ccccc2)c1C`, the concentration at half-maximal activity (AC50) is 1.58 µM (active). On to `O=C1CCCC=C1[C@@H](O)COCc1ccccc1`, for which the activity, negative = inhibition was -6.11% [at 11.4 µM] (inactive). In the case of `CC1=C(\C=C/C(C)=C/C=C\C(C)=C\C(=O)O)C(C)(C)CCC1`, the concentration at half-maximal activity (AC50) result was “inactive and 20 µM (active)”. On the same count and under the same terms, next, `N#Cc1ccccc1NC(=O)Nc1cccs1`: 7.08 µM (active); `CCOc1ccc(NC(=S)N(Cc2ccc(Cl)cc2)Cc2ccco2)cc1`: 3.55 µM (active); `Cc1ccc(O)c(-c2cc(C(F)(F)C(F)F)nc(-c3ccccc3)n2)c1`: 2.82 µM (active). With `CCOC(=O)CCN1C(=O)[C@H]2[C@H]3[C@H](O)[C@H](O)C/C(=N/OCc4ccccc4)[C@@H]3CC[C@@H]2C1=O`, the activity, negative = inhibition is 4.94% [at 11.4 µM] (inactive).

For the compound `CCOC(=O)c1nnn(-c2nonc2N)c1-c1ccccc1`, the AC50 is 0.891 µM (active). Regarding `Cc1ccc(N=C/C(C(=O)C(F)(F)F)=C(\O)c2cccs2)cc1`, the AC50 is 12.6 µM (active).

For the compound `C[N+](C)(C)c1ncnc2c1ncn2[C@@H]1CCCCO1`, the activity, negative = inhibition is 2.33% [at 2.29 µM] (inactive). The same measure, in the same setting: next, `Cc1ccc(C(=O)Nc2ccc(C(=O)/C=C/c3cccs3)cc2)cc1`: -9.32% (inactive). On to `CON1C(=O)C(=O)N(OC)C(C)(C)C1C` (centres undefined), for which the “activity, negative = inhibition” value was -4.35% (inactive). Still for that read-out and setting: next, `Nc1cc(=O)[nH]c(N)n1`: -20.6% (inactive). For `COc1ccc(O)c(/C=N/NC(=O)c2ccc(OCc3cccc(Br)c3)cc2)c1`, the concentration at half-maximal activity (AC50) was 11.2 µM (active). For `CCn1c(SCC(=O)Nc2sc3c(c2C(N)=O)CCC(C)C3)nnc1-c1ccco1` (centres undefined), the half-maximal activity concentration (AC50) is 12.6 µM (active). On to `CN1CCN(c2ccc([N+](=O)[O-])cc2S(=O)(=O)N2CCOCC2)CC1`, for which the “activity, negative = inhibition” value was 6.31% (inactive). On the same count and under the same terms, with `O=C(O)c1cc(N=Nc2ccc([N+](=O)[O-])cc2)ccc1O` the figure was -15.2% [at 2.29 µM] (inactive). Consider `CCCCc1c2ccccc2nc2[nH]c3ccccc3c12`, for which the concentration at half-maximal activity (AC50) was 0.2 µM (active).

As to `O=C(NNC(=O)c1cc2cc3ccccc3nc2s1)c1cccc(C(F)(F)F)c1`, the “activity, negative = inhibition” value was -15.5% (inactive). The same measure, in the same setting: next, `O=C(O)CSc1nc2ccccc2[nH]1`: -19.8% [at 11.4 µM] (inactive). For the compound `C=CCNc1sc(C(=O)c2ccccc2)c(N)c1C#N`, the concentration at half-maximal activity (AC50) was 3.16 µM (active). Take `COc1ccc(CNc2ncncc2-c2ccccc2C(F)(F)F)c(OC)c1`: the AC50 is 15.8 µM (active). For the compound `O=C(CSc1nnc(-c2ccncc2)n1Cc1ccccc1)Nc1nccs1`, the AC50 is 11.2 µM (active).

For the compound `Cc1ccc(S(=O)(=O)N[C@H]2COC(=O)[C@@H](Cc3ccccc3)NC(=O)[C@@H](C)COC(=O)C/C=C\[C@@H]2C)cc1`, the activity, negative = inhibition was -7.75% [at 11.4 µM] (inactive) and -3.67% [at 11.4 µM] (inactive).

Regarding `Cc1ccc(C(=O)NCCNc2ccc(Cl)cc2[N+](=O)[O-])o1`, the AC50 was 2 µM (active). Still for that read-out and setting: next, `COc1cc2c(cc1OC)CN(C(=S)Nc1ccccc1)CC2`: 12.6 µM (active). For the compound `CC1(C)S[C@@H]2[C@H](NC(=O)[C@H](C(=O)O)c3ccsc3)C(=O)N2[C@H]1C(=O)O`, the activity, negative = inhibition was -3.26% [at 25.6 µM] (inactive).
